Consider 20 compounds from publication PMC12751014, “Non-Catalytic Inhibitors of the p38/MK2 Interface: Repurposing Approved Drugs to Target Neuroinflammation in Alzheimer’s Disease” (Journal of Medicinal Chemistry, 2025).

The campaign covered roughly 1,900 compounds. About 50 (3%) showed an effect of 50% or more. The entries come from a sample that favours strong results as a whole.

Chain of p38/MK2 protein–protein interaction (VF-p38α / GST-MK2) (Q16539 2-360 limits assumed): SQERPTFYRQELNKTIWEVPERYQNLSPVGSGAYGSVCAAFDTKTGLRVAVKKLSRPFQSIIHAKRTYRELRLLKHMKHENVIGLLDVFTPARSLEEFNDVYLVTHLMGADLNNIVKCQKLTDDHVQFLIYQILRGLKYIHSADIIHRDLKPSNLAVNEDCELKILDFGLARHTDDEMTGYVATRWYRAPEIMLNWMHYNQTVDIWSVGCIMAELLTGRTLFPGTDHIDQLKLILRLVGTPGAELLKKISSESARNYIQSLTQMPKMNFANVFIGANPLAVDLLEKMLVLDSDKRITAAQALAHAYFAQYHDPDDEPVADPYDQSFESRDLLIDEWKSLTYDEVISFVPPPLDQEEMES

This experiment concerns the target p38/MK2 protein–protein interaction (VF-p38α / GST-MK2) (Homo sapiens, UniProt Q16539). Description: primary screen, percent of control activity; higher = less effect of the substance. More on the design: species or system HEK293T cell lysate transfected with VF-p38α and GST-MK2; unclear (methods say 'quintuplet replicates'). The procedure, abridged:
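Lysate of HEK293T cells transfected with Flag-tagged p38α and GST-MK2, complex detected by TR-FRET with anti-Flag-Tb and anti-GST-d2 antibodies. Five replicates per compound. Signal normalised to percent of DMSO control.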
With `C=C1c2cccc(O)c2C(O)=C2C(=O)C3(O)C(O)=C(C(N)=O)C(=O)C(N(C)C)C3C(O)C12.Cl` (centres unmarked), the Pct of control is reported as 52.5%.

As to `Cl.NC1CC1c1ccccc1` (centres unmarked), the Pct of control came to 91.7%.

On to `Cc1cc(Nc2ncnc3ccc(-c4ccc(CNCCS(C)(=O)=O)o4)cc23)ccc1Oc1ccn2ncnc2c1`, for which the Pct of control was determined as 24.2%.

In the case of `CC(=O)O.CC(=O)O.CCC(C)CC(C)CCCCCCCCC(=O)NC1CC(O)C(NCCN)NC(=O)C2C(O)CCN2C(=O)C(C(O)CCN)NC(=O)C(C(O)C(O)c2ccc(O)cc2)NC(=O)C2CC(O)CN2C(=O)C(C(C)O)NC1=O` (centres unmarked), the Pct of control came to 114%.

As for `CS(=O)(=O)N1CCc2c(-c3cnc(N)nc3)nc(N3CCOCC3)nc21`, the Pct of control was 81.8%.

In the case of `CCOc1cc(N)c(Cl)cc1C(=O)NCC1CN(Cc2ccc(F)cc2)CCO1.O=C(O)CC(O)(CC(=O)O)C(=O)O` (centres unmarked), the Pct of control was 96.8%.

`CCOC(=O)[C@H](CCc1ccccc1)N[C@H]1CS[C@H](c2cccs2)CN(CC(=O)O)C1=O.Cl` gave a Pct of control of 77.1%.

Regarding `CC(C)N(CCC(=O)c1ccc2ccccc2c1)Cc1ccccc1.Cl`, the Pct of control stood at 26.2%.

In turn, `CNS(=O)(=O)Cc1ccc2[nH]cc(CCN(C)C)c2c1.O=C(O)CCC(=O)O` displayed a Pct of control of 102%.

With `CCCC[N+]1(C)C2CC(OC(=O)C(CO)c3ccccc3)CC1C1OC12.[Br-]` (centres unmarked), the Pct of control was found to be 96.8%.

Turning to `CC(=O)CCCCn1c(=O)c2c(ncn2C)n(C)c1=O`, the Pct of control is listed as 88.5%.

In the case of `COC(=O)C1=C(C)NC(C)=C(C(=O)OCCN2CCN(C(c3ccccc3)c3ccccc3)CC2)C1c1cccc([N+](=O)[O-])c1` (centres unmarked), the Pct of control came out at 121%.

In turn, `CNCc1ccc(C)c(NC(=O)c2ccc(Nc3nc(-c4ccccc4)c4ccccc4n3)cc2)c1` came in with a Pct of control of 120%.

The compound `COC(=O)Nc1nc2ccc(Sc3ccccc3)cc2[nH]1` gave a Pct of control of 96.8%.

`Cl.OC(CCN1CCCCC1)(c1ccccc1)C1CC2C=CC1C2` (centres unmarked) displayed a Pct of control of 117%.

`O=C1CC(=O)c2c(Cl)c(Cl)c(Cl)c(Cl)c21` had a Pct of control of 32.6%.

Take `Cc1cc(=O)[nH]c(=S)[nH]1`: the Pct of control came to 101%.

With `CC(=O)Nc1nc2c(Oc3cc(-c4ccc(C(F)(F)F)cc4)ncn3)cccc2s1`, the Pct of control came out at 108%.

Compound `O=[N+]([O-])c1ccc2c(c1)S(=O)(=O)C=C2` yielded a Pct of control of 58.2%.

In turn, `CCOc1ccc(NC(C)=O)cc1` had a Pct of control of 97.7%.
